Source: PubChem BioAssay (NCI)
The panel holds about 79,000 compounds, 15% with a hit somewhere; the sample as a whole holds those more often. Values without a mark were called inactive. Active and inactive are the calls of the source. Cut-off read from the data, not from the text of the source: active = growth inhibition above about 70%; inactive = the rest.

Tests used:
[1] = NCI Yeast Anticancer Drug Screen. Data for the rad50 strain (AID 155);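 note: 0% = growth of vehicle-only cultures of the same strain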; settings: S. cerevisiae rad50 strain growth inhibition, active compounds read high
Summary of the method: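 Cells are treated with compound, grown, and their growth is then scored against vehicle-only cultures of the same repair-deficient yeast strain.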

[2] = NCI Yeast Anticancer Drug Screen. Data for the mec2-1 strain (AID 157); settings: S. cerevisiae mec2-1 strain, active compounds read high
Summary of the method: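 Readout is yeast growth inhibition, normalised to vehicle-treated controls, in the mec2-1 strain exposed to compound.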

[3] = NCI Yeast Anticancer Drug Screen. Data for the sgs1 mgt1 strain (AID 161);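 note: 0% = growth of cultures given vehicle only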; settings: S. cerevisiae sgs1 mgt1 strain, active compounds read high
Summary of the method: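 Growth of a repair-deficient yeast mutant was monitored after compound treatment and expressed as inhibition relative to vehicle-treated cultures.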

[4] = NCI Yeast Anticancer Drug Screen. Data for the cln2 rad14 strain (AID 165);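 note: 0% = growth equal to vehicle treated cultures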; settings: S. cerevisiae cln2 rad14 strain, active compounds read high
Summary of the method: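 Relative to vehicle controls, growth inhibition of compound-treated cln2 rad14 yeast was recorded.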

[5] = NCI Yeast Anticancer Drug Screen. Data for the bub3 strain (AID 167); settings: S. cerevisiae bub3 mutant strain, active compounds read high
Summary of the method: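 Part of a panel of yeast mutants defective in DNA damage repair or cell cycle regulation. Each strain is grown with compound, and inhibition is calculated relative to solvent-treated cultures.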

[6] = NCI Yeast Anticancer Drug Screen. Data for the mlh1 rad18 strain (AID 175); settings: S. cerevisiae mlh1 rad18 strain growth inhibition, active compounds read high
Summary of the method: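 Test agents were incubated with a yeast strain of defined genotype (DNA damage repair defect). Inhibition of growth was derived by comparison with vehicle-exposed cultures.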

[7] = at 5.0 µM (retest, dose inferred, filed as 0.5)
[8] = at 50.0 µM (retest, dose inferred, filed as 5.0)

Row | Structure (SMILES) | growth inhibition [1, 7] | growth inhibition [1, 8] | growth inhibition ([1]; at 50.0 µM) | growth inhibition [2, 7] [%] | growth inhibition [2, 8] | growth inhibition ([2]; at 50.0 µM) | growth inhibition [3, 7] | growth inhibition [3, 8] | growth inhibition ([3]; at 50.0 µM) | growth inhibition [4, 7] [%] | growth inhibition [4, 8] | growth inhibition ([4]; at 50.0 µM) | growth inhibition [5, 7] | growth inhibition [5, 8] | growth inhibition ([5]; at 50.0 µM) | growth inhibition [6, 7] | growth inhibition [6, 8] | growth inhibition ([6]; at 50.0 µM)
1 | O=C(O)CC1c2ccc3ccccc3c2CCC1c1ccccc1 (configuration not stated) | 74% (active) | 99% (active) | 99.6% (active) | 44 | 99% (active) | 99.6% (active) | 68% | 99% (active) | 99.7% (active) | 34 | 99% (active) | 99.5% (active) | 30% | 99% (active) | 99.5% (active) | 78% (active) | 99% (active) | 99.5% (active)
2 | COc1ccc(C(=O)C(CN2CCOCC2)CN2CCOCC2)cc1 | 11% | -10% | 96.2% (active) | 20 | -6% | 97.2% (active) | 23% | -6% | 97.7% (active) | 11 | -11% | 92.3% (active) | 10% | -5% | 95.7% (active) | 18% | -2% | 97.2% (active)
3 | CC(Nc1cc(Cl)cc(Cl)c1)c1ccncc1 (configuration not stated) | 1% | 98% (active) | 37.2% | -26 | 98% (active) | 56.4% | -31% | 91% (active) | 43% | 22 | 98% (active) | 22% | -59% | 99% (active) | 43.5% | -10% | 98% (active) | 42.5%
4 | O=C(Nc1c(Cl)cccc1Cl)Oc1c(Br)cc(Br)cc1Br | 77% (active) | 96% (active) | 90.3% (active) | 66 | 94% (active) | 93% (active) | 27% | 98% (active) | 93.2% (active) | 25 | 100% (active) | 92.2% (active) | 58% | 93% (active) | 91% (active) | 64% | 98% (active) | 90.1% (active)
5 | O=C(/C=C(/c1ccccc1)P(=O)(c1ccccc1)c1ccccc1)c1ccccc1 | -2% | 97% (active) | 97.9% (active) | -15 | 97% (active) | 98.6% (active) | -5% | 97% (active) | 98.8% (active) | -4 | 71% (active) | 97.8% (active) | -5% | 86% (active) | 97.8% (active) | 15% | 99% (active) | 98.6% (active)
6 | S=C(Nc1ccc(Br)c(Cl)c1)SCc1ccc2c(c1)OCO2 | 49% | 97% (active) | 88% (active) | 49 | 98% (active) | 88.9% (active) | 77% (active) | 98% (active) | 88.7% (active) | 50 | 98% (active) | 86.1% (active) | 76% (active) | 98% (active) | 88.2% (active) | 44% | 97% (active) | 87.4% (active)
7 | COc1cc2c(c(O)c1OC)-c1c(cc(OC)c(OC)c1OC)CC(C)C(C)C2 (configuration not stated) | -23% | 27% | 66.9% | -23 | 11% | 46.7% | -15% | 63% | 74.7% (active) | -10 | 61% | 51.5% | 9% | 53% | 60% | 6% | 59% | 18.7%
8 | FC(F)(F)COP1(OCC(F)(F)F)=NP(OCC(F)(F)F)(OCC(F)(F)F)=NP(c2ccccc2)(c2ccccc2)=N1 | 0% | -4% | 25.9% | -1 | -1% | 25.4% | 3% | -1% | 38.1% | 2 | -6% | 2.45% | -5% | -8% | -3.05% | 11% | 0% | 56.1%
9 | Cc1cc(N/N=C/c2ccc([N+](=O)[O-])o2)c2cc3c(cc2n1)OCO3 | 23% | 99% (active) | 96.7% (active) | 16 | 100% (active) | 92.3% (active) | 33% | 99% (active) | 97.5% (active) | 4 | 99% (active) | 92.7% (active) | 8% | 99% (active) | 90.5% (active) | 23% | 99% (active) | 95.3% (active)
